Each structure is given as a SMILES string. “And” between values parts separate entries of the source, which are not always exact repeats. Equal values may be shown once. Unmarked numbers belong to inactive results. Records with an inconclusive call do not appear. Entries that show only a call come without a potency. The source made the active and inactive calls. Calls come from the whole dose curve; as a rule, active = well fitted curve in the direction sought with a large enough effect in the repeat runs; inconclusive = weak or mixed curves; inactive = no such curve, though single readings can be large; an effect the other way counts as inactive or inconclusive.

A short description of one experiment: qHTS assay to identify small molecule HDAC inhibitors (AID 1259364). For activity change, negative = inhibition: top concentration of the series differs between compounds. Note: potency is the fitted concentration of half-maximal effect.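 Note: wild-type HCT-116 cells with endogenous class I/II HDAC activity; nearly all actives have a fitted effect of over 45% in size.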 The note with it: HCT-116 HDAC-Glo I/II luminescence, 2 h; series mostly up to 92.4 µM; activity change, negative = inhibition: at the top concentration. Put shortly:
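HCT-116 (wild type), 1,500 cells/well, overnight; compound 2 hr 37C 5% CO2; HDAC-Glo I/II reagent 30 min RT; luminescence readout.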
(In qHTS, concentration-response curves come from the screen itself.)
With `Cc1cccnc1`, the Potency result is “inactive”.

On to `CCCCCCCCCCCCc1ccccc1`, for which the Potency entry was “inactive”.

Take `CN(C)CCCN`: the Potency result was “inactive”.

Consider `c1ccc2scnc2c1`, for which the Potency entry was “inactive”.

Turning to `OCC(CO)(CBr)CBr`, the Potency result was “inactive”.

With `CCCCCCCCCC`, the Potency result is “inactive”.

In the case of `CC1=C(C)S(=O)(=O)CCS1(=O)=O`, the Potency entry is “inactive”.

Consider `O=c1[nH]nnc2ccccc12`, for which the Potency entry was “inactive”.

On to `COS(C)(=O)=O`, for which the Potency result was “inactive”.

Regarding `O=S1(=O)CC=CC1`, the Potency result was “inactive”.

Take `CC1CCC(C(C)C)C(O)C1` (stereo not drawn): the Potency result was “inactive”.

As to `CCC(O)OC(O)CC` (stereo not drawn), the Potency result is “inactive”.

With `CCN(CC)c1ccc(C(=O)c2ccccc2C(=O)O)c(O)c1`, the Potency entry is “inactive”.

Consider `Cc1cccc(O)c1`, for which the Potency result was “inactive”.

As to `O=S(=O)(O)c1ccc2ccccc2c1`, the Potency result is “inactive”.

On to `CCCCCCCCCCCCOCCO`, for which the Potency result is “inactive”.

Take `Fc1ccc(Br)cc1`: the Potency entry was “inactive”.

Consider `O=C(O)c1cc(C(=O)O)cc(S(=O)(=O)O)c1`, for which the Potency entry was “inactive”.

With `O=C(O)c1ccc(C(=O)O)cc1`, the Potency result was “inactive”.

Turning to `c1ccc2c(c1)ccc1ccccc12`, the Potency entry is “inactive”.

Consider `CCCCCOC(C)=O`, for which the Potency entry is “inactive”.

On to `CCCC(C)=O`, for which the Potency result was “inactive”.

On to `Oc1cccc2ccccc12`, for which the Potency result is “inactive”.

Turning to `C=C(C)C(=O)OCCOCCOCCOC(=O)C(=C)C`, the Potency entry was “inactive”.

For the compound `CCCCC(CC)COC(=O)CS` (stereo not drawn), the Potency result was “inactive”.

`CN(C)CCC(c1ccc(Cl)cc1)c1ccccn1` (stereo not drawn): the Potency result was “inactive”.

For the compound `CC(C)(N)CO`, the Potency result is “inactive”.

As for `Nc1ccccc1[N+](=O)[O-]`, the Potency entry is “inactive”.

For `CCc1cccc(C)c1N`, the Potency result is “inactive”.

Turning to `O=C(Oc1ccccc1)c1ccccc1`, the “activity change, negative = inhibition” value is 4.75%.

In the case of `CCCCC(CC)COC(=O)CCCCC(=O)OCC(CC)CCCC` (stereo not drawn), the Potency result was “inactive”.

As to `C=C(C)C(=O)O[C@H]1C[C@@H]2CC[C@@]1(C)C2(C)C`, the Potency entry is “inactive”.

Regarding `O=C(O)CCCCCCCCCCC(=O)O`, the Potency is 21.9 µM (active) and 21.7 µM (active).

With `Cc1cc(C)c(C)cc1C`, the Potency entry was “inactive”.

`O=C(CC(C(=O)OC1CCCCC1)S(=O)(=O)O)OC1CCCCC1` (stereo not drawn): the Potency result was “inactive”.

As to `CCCCCCOCCO`, the Potency entry is “inactive”.

Regarding `Cc1occc(=O)c1O`, the Potency entry is “inactive”.

For `CC(=O)c1ccccc1`, the Potency result is “inactive”.

Consider `CCCCCC/C(C=O)=C\c1ccccc1`, for which the Potency result was “inactive”.

Another experiment can be described thus: qHTS assay to identify small molecule HDAC inhibitors - cell viability counter screen (AID 1259365). Note: nearly all actives have a fitted effect of over 50% in size. The settings on record: HCT-116 viability, CellTiter-Glo ATP luminescence, 2 h; series mostly up to 92.4 µM; activity change, negative = cytotoxicity: at the top concentration. Put shortly: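 Measured quantity is CellTiter-Glo luminescence from wild-type HCT-116 cells after compound incubation of 2hr at 37C, 5% CO2; reagent developed 30min at room temperature.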
In the case of `Cc1cccnc1`, the result was inactive.

In the case of `CCCCCCCCCCCCc1ccccc1`, the call was inactive.

On to `CN(C)CCCN`, for which the compound was classed as inactive.

Regarding `c1ccc2scnc2c1`, the call was inactive.

As for `OCC(CO)(CBr)CBr`, the compound was called inactive.

`CCCCCCCCCC`: the compound was called inactive.

Turning to `CC1=C(C)S(=O)(=O)CCS1(=O)=O`, the call was inactive.

As to `O=c1[nH]nnc2ccccc12`, the compound was classed as inactive.

Turning to `COS(C)(=O)=O`, the result was inactive.

`O=S1(=O)CC=CC1`: the outcome was inactive.

Consider `CC1CCC(C(C)C)C(O)C1` (stereo not drawn), for which the compound was called inactive.

As for `CCC(O)OC(O)CC` (stereo not drawn), the call was inactive.

Regarding `CCN(CC)c1ccc(C(=O)c2ccccc2C(=O)O)c(O)c1`, the result was inactive.

In the case of `Cc1cccc(O)c1`, the outcome was inactive.

Consider `O=S(=O)(O)c1ccc2ccccc2c1`, for which the result was inactive.

Turning to `CCCCCCCCCCCCOCCO`, the compound was classed as inactive.

Take `Fc1ccc(Br)cc1`: the compound was classed as inactive.

In the case of `O=C(O)c1cc(C(=O)O)cc(S(=O)(=O)O)c1`, the result was inactive.

Consider `O=C(O)c1ccc(C(=O)O)cc1`, for which the outcome was inactive.

For `c1ccc2c(c1)ccc1ccccc12`, the result was inactive.

On to `CCCCCOC(C)=O`, for which the call was inactive.

On to `CCCC(C)=O`, for which the compound was classed as inactive.

Take `Oc1cccc2ccccc12`: the “activity change, negative = cytotoxicity” value is 13.4%.

Take `C=C(C)C(=O)OCCOCCOCCOC(=O)C(=C)C`: the outcome was inactive.

On to `CCCCC(CC)COC(=O)CS` (stereo not drawn), for which the compound was called inactive.

For the compound `CN(C)CCC(c1ccc(Cl)cc1)c1ccccn1` (stereo not drawn), the outcome was inactive.

Turning to `CC(C)(N)CO`, the call was inactive.

For `Nc1ccccc1[N+](=O)[O-]`, the compound was classed as inactive.

Consider `CCc1cccc(C)c1N`, for which the compound was classed as inactive.

Turning to `O=C(Oc1ccccc1)c1ccccc1`, the compound was called inactive.

`CCCCC(CC)COC(=O)CCCCC(=O)OCC(CC)CCCC` (stereo not drawn): the call was inactive.

Regarding `C=C(C)C(=O)O[C@H]1C[C@@H]2CC[C@@]1(C)C2(C)C`, the call was inactive.

As to `O=C(O)CCCCCCCCCCC(=O)O`, the call was inactive.

For the compound `Cc1cc(C)c(C)cc1C`, the result was inactive.

With `O=C(CC(C(=O)OC1CCCCC1)S(=O)(=O)O)OC1CCCCC1` (stereo not drawn), the call was inactive.

Regarding `CCCCCCOCCO`, the result was inactive.

Turning to `Cc1occc(=O)c1O`, the result was inactive.

In the case of `CC(=O)c1ccccc1`, the result was inactive.

`CCCCCC/C(C=O)=C\c1ccccc1`: the compound was classed as inactive.
